The assay deals with T1, Methionyl-tRNA synthetase, putative (Leishmania donovani (strain BPK282A1)) (UniProt E9BF75).
T1 sequence (whole entry): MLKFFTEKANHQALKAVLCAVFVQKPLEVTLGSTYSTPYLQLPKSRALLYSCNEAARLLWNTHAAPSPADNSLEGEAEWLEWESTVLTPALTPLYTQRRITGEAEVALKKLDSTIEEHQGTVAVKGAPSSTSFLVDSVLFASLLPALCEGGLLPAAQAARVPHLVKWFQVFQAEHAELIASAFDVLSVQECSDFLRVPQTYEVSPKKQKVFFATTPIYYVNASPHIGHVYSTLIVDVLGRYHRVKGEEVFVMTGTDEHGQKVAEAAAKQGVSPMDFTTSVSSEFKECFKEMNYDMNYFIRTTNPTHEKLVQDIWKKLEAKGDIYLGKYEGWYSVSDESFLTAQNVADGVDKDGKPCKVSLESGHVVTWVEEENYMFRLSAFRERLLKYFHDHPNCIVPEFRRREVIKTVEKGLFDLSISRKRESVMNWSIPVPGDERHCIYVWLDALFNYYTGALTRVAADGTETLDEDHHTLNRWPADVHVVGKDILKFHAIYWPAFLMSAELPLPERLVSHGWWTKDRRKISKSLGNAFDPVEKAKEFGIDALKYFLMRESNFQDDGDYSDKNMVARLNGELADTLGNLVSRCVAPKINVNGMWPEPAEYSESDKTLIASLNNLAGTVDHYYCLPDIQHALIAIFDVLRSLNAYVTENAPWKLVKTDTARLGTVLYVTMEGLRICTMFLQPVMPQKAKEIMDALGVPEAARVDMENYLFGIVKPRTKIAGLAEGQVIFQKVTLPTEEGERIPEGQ
The assay can be described thus: Leishmania donovani Methionine tRNA synthetase (LdMetRS):v7. Dose response assay. It is filed as functional. The arrangement: conc 80 nM, time 150 minutes.

Each structure is given as a SMILES string.

Compound `Cc1sc2nc(-c3cccs3)nc(N3CCNC(=O)C3)c2c1C` came in with a PXC50 (MAX_EFFECT 4.8) of less than 4 and a PXC50 (MAX_EFFECT 8.994708995) of less than 4.

On to `COc1ccccc1NC(=O)Nc1cc(C(=O)O)ccc1OC`, for which the PXC50 (MAX_EFFECT 5.794392523) was less than 4.

Consider `Nc1noc2ccc(-c3cnc4ccc(N5CCCCC5)nn34)cc12`, for which the PXC50 runs as follows: (BOTTOM 2.074435444, HILLSLOPE 0.92774459, MAX_EFFECT 58.33333333, TOP 100.0) 4.06; (BOTTOM -0.552717408, HILLSLOPE 0.869319648, MAX_EFFECT 51.90839695, TOP 100.0) 4.01.

In the case of `Cc1cc2c(NC3CCCCC3)nc(-c3cccnc3)nc2s1`, the PXC50 is, setting by setting: (MAX_EFFECT 17.08542714) less than 4; (MAX_EFFECT 19.41031941) less than 4.

`CCOC(=O)c1sc2nc(CN3CCCCC3)nc(NC3CC3)c2c1C` displayed a PXC50 (MAX_EFFECT 16.58291457) of less than 4 and a PXC50 (MAX_EFFECT 18.42751843) of less than 4.

In turn, `CNC(=O)CNc1nc(C)nc2sc3c(c12)CCC3` came in with a PXC50 (MAX_EFFECT 7.888040712) of less than 4 and a PXC50 (MAX_EFFECT 9.319899244) of less than 4.

For `COCCNc1nc(-n2nc(C)cc2C)nc2sccc12`, the PXC50 is 4.03 (BOTTOM 2.201340626, HILLSLOPE 2.387703954, MAX_EFFECT 53.50877193, TOP 100.0) and less than 4 (MAX_EFFECT 36.45833333).

With `O=C(c1c[nH]cn1)N1CCC(F)(F)C2(CCN(c3ccccn3)C2)C1` (stereo not drawn), the PXC50 was less than 4 (MAX_EFFECT 10.79812207) and less than 4 (MAX_EFFECT 12.40740741).

For the compound `CS(=O)(=O)N1CCN(c2ccc3ccc(C(=O)NCC(=O)N4CCOCC4)cn23)CC1`, the PXC50 by setting is: (BOTTOM 0.290613171, HILLSLOPE 1.637678219, MAX_EFFECT 51.19617225, TOP 53.26483222) 4.83; (BOTTOM 5.655540606, HILLSLOPE 2.540340494, MAX_EFFECT 56.3071298, TOP 55.42961413) 4.8.

As for `CN1CCC(CNCc2cc(Cl)cc(Cl)c2)CC1`, the PXC50 (MAX_EFFECT 8.986615679) was less than 2.7.

Turning to `CC(C)(C)OC(=O)N1CCN(c2ccc3ccc(C(=O)NC4CCCC4)cn23)CC1`, the PXC50 is less than 4 (MAX_EFFECT 20.86513995) and less than 4 (MAX_EFFECT 27.19298246).

Take `Nc1noc2ccc(-c3cnc4ccc(NCc5ccncc5)nn34)cc12`: the PXC50 reads like this: (MAX_EFFECT 14.75826972) less than 4; (MAX_EFFECT 25.87719298) less than 4.

As for `Cc1cc2c(N3CCN(CCO)CC3)nc(-c3cccnc3)nc2s1`, the PXC50 by setting is: (MAX_EFFECT 11.05527638) less than 4; (MAX_EFFECT 12.53071253) less than 4.

As to `Fc1cccc(OC[C@@H]2CNCCO2)c1Oc1ccc(Cl)cc1`, the PXC50 (MAX_EFFECT 6.609808102) is less than 4 and the PXC50 (MAX_EFFECT 8.902691511) was less than 4.

Regarding `Cc1nc(N(C)C)c2c3c(sc2n1)CCCC3`, the PXC50 runs as follows: (MAX_EFFECT 4.166666667) less than 4; (MAX_EFFECT 4.385964912) less than 4.

In the case of `CCc1nc(NCCCN(C)C)c2cc(C)sc2n1`, the PXC50 by setting is: (MAX_EFFECT 12.06030151) less than 4; (MAX_EFFECT 14.98771499) less than 4.

On to `Clc1cc(Cl)cc(NCc2cccnc2)c1`, for which the PXC50 (BOTTOM -6.720584862, HILLSLOPE 0.561777258, MAX_EFFECT 60.61185468, TOP 100.0) was determined as 3.18.

`CCc1cc2c(NC(C(=O)O)C(C)C)nc(C)nc2s1` (stereo not drawn) displayed a PXC50 (MAX_EFFECT 5.866666667) of less than 4 and a PXC50 (MAX_EFFECT 8.994708995) of less than 4.

Take `Cc1nc(N2CCN(C3CCOCC3)CC2)c2ccsc2n1`: the PXC50 (MAX_EFFECT 2.659574468) is less than 4 and the PXC50 (MAX_EFFECT 4.663212435) was less than 4.

The compound `Cc1cc(CNCc2cc(Cl)cc(Cl)c2)no1` returned a PXC50 (MAX_EFFECT 24.66539197) of less than 2.7.

In turn, `CC(C)C[C@H](N)COc1ccccc1-c1ccnn1C` had a PXC50 (MAX_EFFECT 4.572564612) of less than 4 and a PXC50 (MAX_EFFECT 5.733944954) of less than 4.

Turning to `CC(C)NC(=O)c1ccc2ccc(N3CCN(S(C)(=O)=O)CC3)n2c1`, the PXC50 came out at 4.88 (BOTTOM 1.200641937, HILLSLOPE 2.342552546, MAX_EFFECT 57.54716981, TOP 55.68048652) and 4.95 (BOTTOM 2.289724742, HILLSLOPE 1.802731874, MAX_EFFECT 51.59817352, TOP 52.80479707).

Turning to `Cc1nc(N2CCCC2)c2c3c(sc2n1)CCCC3`, the PXC50 reads like this: (MAX_EFFECT 9.895833333) less than 4; (MAX_EFFECT 12.71929825) less than 4.

Turning to `Nc1nc(CSc2ccccn2)nc2sc3c(c12)CCCC3`, the PXC50 is, setting by setting: (MAX_EFFECT 37.33333333) less than 4; (MAX_EFFECT 37.56613757) less than 4.

Where the note is “MAX_EFFECT 7.663551402”, `CN(CCO)c1nccc(Nc2ccc(F)c(F)c2)n1` gave a PXC50 of less than 4.

In the case of `Oc1c(Cl)cc(Cl)cc1CNc1nccs1`, the PXC50 by setting is: (MAX_EFFECT 15.39923954) less than 3; (MAX_EFFECT 20.51835853) less than 3.

Turning to `Cc1sc2nc(CCN)nc(N3CCS(=O)(=O)CC3)c2c1C`, the PXC50 was less than 4 (MAX_EFFECT 6.266318538) and less than 4 (MAX_EFFECT 7.049608355).

For the compound `Cc1ccc(-c2ncc(CNc3cnccc3CO)s2)o1`, the PXC50 is less than 4 (MAX_EFFECT 7.511737089) and less than 4 (MAX_EFFECT 8.703703704).

In turn, `Cn1ncc2c(NCCO)nc(NCCc3ccccc3)nc21` yielded a PXC50 (MAX_EFFECT 11.85185185) of less than 4.

Consider `Cc1nc(N[C@@H](C)C(=O)O)c2c3c(sc2n1)CCCC3`, for which the PXC50 by setting is: (MAX_EFFECT 7.446808511) less than 4; (MAX_EFFECT 9.32642487) less than 4.

For the compound `COc1cccc(-c2cc(C(F)(F)F)nc(N3CCOCC3)n2)c1`, the PXC50 (MAX_EFFECT 8.510638298) was less than 4 and the PXC50 (MAX_EFFECT 10.3626943) was less than 4.

With `CN(c1ncnc2c1CCC2)C1CCCN(c2cccnn2)C1` (stereo not drawn), the PXC50 by setting is: (MAX_EFFECT 11.7370892) less than 4; (MAX_EFFECT 15.37037037) less than 4.
